{"source": "PubChem BioAssay (EPA / NIEHS)", "note": "Results filed as inconclusive are left out. Active and inactive are the calls of the source. Rule for the calls: active = hit-call score of the fitted dose curve at least 0.9, where 1 is the maximum; inconclusive = response in the unintended direction; inactive = score below 0.9."}
{"experiment": "CCTE_Shafer_MEA_acute_AB: CCTE's Alamar Blue Assay for Cytotoxicity in the Neural Acute Assay, Shafer Lab (AID 2284069);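 note: active compounds lower the viability signal compared with DMSO wells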", "description": "CCTE_Shafer_MEA_acute assay is conducted using Axion Biosystems 48 well microelectrode array (MEA) plates and Maestro recording system. Each well of the MEA plate contains a grid of 16 microelectrodes embedded in the culture surface. Electrically active cells, such as neurons, can be cultured over the electrodes, and electrical activity in these cells can be recorded extracellularly. The spontaneous firing of neurons is captured from each electrode on a microsecond timescale providing both temporally and spatially precise data. […] The CCTE_Shafer_MEA_acute assay uses primary cultures of rat cortical neurons. As these cultures mature over time, neural networks develop functional activity and form cohesive networks in which electrical activity can be highly coordinated. Baseline 40-minute recordings are made on days post-plating 13 or 15, followed by a secondary 40-minute recording after chemical exposure.CCTE_Shafer_MEA_acute_AB is a component of the CCTE_Shafer_MEA_acute assay. It measures the resazurin reduction using fluorescence.Data from the assay component CCTE_Shafer_MEA_acute_AB was analyzed into 1 assay endpoint. This assay endpoint, CCTE_Shafer_MEA_acute_AB, was analyzed in the positive analysis fitting direction relative to DMSO as the negative control and baseline of activity. Using a type of viability reporter, loss-of-signal activity can be used to understand cell viability.\nMetabolic activity was determined using the CellTiter Blue (CTB) assay (Promega Cat. #8081), following the manufacturer's instructions with the following modifications. Following the removal of the 50 uL sample for the LDH assay, 450 uL of media was removed from each well and replaced with 200 uL of fresh media containing a 1:6 dilution of CTB reagent for the determination of metabolic activity. Fluorescence was measured in a Fluorostar Optima fluorimeter using an excitation wavelength of 544 nm and an emission wavelength of 590 nm."}
{"smiles": "CCCCCCCC/C=C\\CCCCCCCC(=O)OC[C@@H](O)[C@H]1OC[C@H](O)[C@H]1O", "outcome": "inactive"}
{"smiles": "COCc1nnc(-c2ccc[n+]([O-])c2)n1-c1c(Cl)c(Cl)cc2[nH]c(=O)c(=O)[nH]c12", "outcome": "inactive"}
{"smiles": "c1ccc(C(O[C@@H]2CCCN(CCc3ccc4c(c3)OCO4)C2)c2ccccc2)cc1", "outcome": "inactive"}
{"smiles": "OC(CCl)CCl", "outcome": "inactive"}
{"smiles": "O=S(=O)(O)c1ccc(N=Nc2c(O)ccc3cc(S(=O)(=O)O)ccc23)cc1", "outcome": "inactive"}
{"smiles": "COc1cc(C(C)C)c2c(c1)S(=O)(=O)N(COc1cc(=O)n3cccc(OCCN4CCCCC4)c3n1)C2=O", "outcome": "inactive"}
{"smiles": "CCc1ccc(O)c(C(C)(C)C)c1", "outcome": "inactive"}
{"smiles": "CCCc1ccccc1", "outcome": "inactive"}
{"smiles": "C=CCc1cc(S(=O)(=O)c2ccc(O)c(CC=C)c2)ccc1O", "outcome": "inactive"}
{"smiles": "Cc1ncc([C@@H](CCCCCCc2ccc3c(n2)NCCC3)CC(=O)O)cn1", "outcome": "inactive"}
{"smiles": "CC[C@H](C)C(=O)O[C@H]1C[C@H](O)C=C2C=C[C@H](C)[C@H](CC[C@@H](O)C[C@@H](O)CC(=O)O)[C@H]21", "outcome": "inactive"}
{"smiles": "COc1cc2c(c(OC)c1OC)-c1ccc(OC)c(=O)cc1[C@@H](NC(C)=O)CC2", "outcome": "inactive"}
{"smiles": "Cn1c(=O)c2[nH]cnc2n(C)c1=O", "outcome": "inactive"}
